Tests used:
[1] = target: Ribosomal protein S6 kinase alpha-6 (Homo sapiens) (UniProt Q9UK32); settings: at 1 µM;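 also: each value is a mean inhibition of RSK4 from a GSK PKIS panel screen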
[2] = target: T1, Serine/threonine-protein kinase Sgk1 (Homo sapiens) (UniProt O00141); settings: at 0.1 µM
T1 sequence (whole entry): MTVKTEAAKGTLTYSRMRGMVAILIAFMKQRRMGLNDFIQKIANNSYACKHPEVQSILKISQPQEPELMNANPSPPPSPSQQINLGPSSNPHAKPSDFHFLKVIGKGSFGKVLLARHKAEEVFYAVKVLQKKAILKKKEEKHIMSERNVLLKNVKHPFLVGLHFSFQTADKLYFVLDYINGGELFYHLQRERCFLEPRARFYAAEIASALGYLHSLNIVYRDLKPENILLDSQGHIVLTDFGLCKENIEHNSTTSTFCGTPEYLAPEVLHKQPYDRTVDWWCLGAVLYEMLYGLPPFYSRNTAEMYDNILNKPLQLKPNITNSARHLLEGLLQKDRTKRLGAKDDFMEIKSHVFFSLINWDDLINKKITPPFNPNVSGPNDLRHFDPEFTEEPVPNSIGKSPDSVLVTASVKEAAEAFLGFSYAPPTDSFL

[3] = target: T1, Serine/threonine-protein kinase Sgk1 (Homo sapiens); settings: at 1 µM
[4] = target: T2, Serine/threonine-protein kinase Sgk2 (Homo sapiens) (UniProt Q9HBY8); settings: at 0.1 µM
T2 sequence (whole entry): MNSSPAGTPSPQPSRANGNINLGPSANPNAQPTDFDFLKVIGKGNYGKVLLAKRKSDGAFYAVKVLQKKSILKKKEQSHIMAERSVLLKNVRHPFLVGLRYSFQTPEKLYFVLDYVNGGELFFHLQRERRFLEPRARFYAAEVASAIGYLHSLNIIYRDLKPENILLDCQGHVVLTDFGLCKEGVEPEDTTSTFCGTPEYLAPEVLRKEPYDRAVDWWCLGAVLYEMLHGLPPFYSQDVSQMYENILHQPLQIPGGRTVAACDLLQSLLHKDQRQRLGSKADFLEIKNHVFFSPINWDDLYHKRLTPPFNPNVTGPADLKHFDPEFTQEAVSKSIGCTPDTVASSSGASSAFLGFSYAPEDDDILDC

[5] = target: T2, Serine/threonine-protein kinase Sgk2 (Homo sapiens); settings: at 1 µM
[6] = target: T3, Serine/threonine-protein kinase Sgk3 (Homo sapiens) (UniProt Q96BR1); settings: at 0.1 µM
T3 sequence (whole entry): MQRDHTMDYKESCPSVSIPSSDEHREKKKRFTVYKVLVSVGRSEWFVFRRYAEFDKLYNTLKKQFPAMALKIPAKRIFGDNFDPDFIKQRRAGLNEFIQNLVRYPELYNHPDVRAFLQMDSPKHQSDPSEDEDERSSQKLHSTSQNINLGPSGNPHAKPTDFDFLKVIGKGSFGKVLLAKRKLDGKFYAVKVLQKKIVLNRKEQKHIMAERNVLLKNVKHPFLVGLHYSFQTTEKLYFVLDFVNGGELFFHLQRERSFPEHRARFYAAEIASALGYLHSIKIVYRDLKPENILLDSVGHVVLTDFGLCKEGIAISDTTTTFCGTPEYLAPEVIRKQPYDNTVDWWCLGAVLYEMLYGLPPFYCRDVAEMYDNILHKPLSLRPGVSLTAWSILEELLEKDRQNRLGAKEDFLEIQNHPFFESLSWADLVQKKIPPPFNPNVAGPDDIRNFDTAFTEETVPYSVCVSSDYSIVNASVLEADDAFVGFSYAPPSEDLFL

[7] = target: T3, Serine/threonine-protein kinase Sgk3 (Homo sapiens); settings: at 1 µM
[8] = target: 5'-AMP-activated protein kinase catalytic subunit alpha-1 (Homo sapiens) (UniProt Q13131); settings: at 0.1 µM
[9] = target: 5'-AMP-activated protein kinase catalytic subunit alpha-1 (Homo sapiens) (UniProt Q13131); settings: at 1 µM
[10] = target: 5'-AMP-activated protein kinase catalytic subunit alpha-2 (Homo sapiens) (UniProt P54646); settings: at 0.1 µM
[11] = target: 5'-AMP-activated protein kinase catalytic subunit alpha-2 (Homo sapiens) (UniProt P54646); settings: at 1 µM
[12] = target: T4, NUAK family SNF1-like kinase 1 (Homo sapiens) (UniProt O60285); settings: at 0.1 µM
T4 sequence (whole entry): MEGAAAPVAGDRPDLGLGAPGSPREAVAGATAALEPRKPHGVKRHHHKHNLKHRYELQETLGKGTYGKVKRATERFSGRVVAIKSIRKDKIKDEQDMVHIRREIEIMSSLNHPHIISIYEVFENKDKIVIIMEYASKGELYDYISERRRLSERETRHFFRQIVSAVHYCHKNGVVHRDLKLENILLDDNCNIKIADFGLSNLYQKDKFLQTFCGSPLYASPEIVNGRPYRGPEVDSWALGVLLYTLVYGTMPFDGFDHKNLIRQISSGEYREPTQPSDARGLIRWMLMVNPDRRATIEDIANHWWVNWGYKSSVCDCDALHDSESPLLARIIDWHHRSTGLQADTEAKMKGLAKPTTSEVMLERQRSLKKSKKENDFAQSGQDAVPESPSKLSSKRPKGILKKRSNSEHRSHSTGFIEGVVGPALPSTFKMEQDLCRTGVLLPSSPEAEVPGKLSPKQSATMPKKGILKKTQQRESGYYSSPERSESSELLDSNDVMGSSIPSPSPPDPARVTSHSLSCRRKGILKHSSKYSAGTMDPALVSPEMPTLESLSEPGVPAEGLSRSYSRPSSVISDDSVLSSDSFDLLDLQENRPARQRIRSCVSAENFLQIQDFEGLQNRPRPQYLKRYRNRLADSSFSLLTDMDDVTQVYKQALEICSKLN

[13] = target: T4, NUAK family SNF1-like kinase 1 (Homo sapiens); settings: at 1 µM
[14] = target: T5, Serine/threonine-protein kinase BRSK1 (Homo sapiens) (UniProt Q8TDC3); settings: at 0.1 µM
T5 sequence (whole entry): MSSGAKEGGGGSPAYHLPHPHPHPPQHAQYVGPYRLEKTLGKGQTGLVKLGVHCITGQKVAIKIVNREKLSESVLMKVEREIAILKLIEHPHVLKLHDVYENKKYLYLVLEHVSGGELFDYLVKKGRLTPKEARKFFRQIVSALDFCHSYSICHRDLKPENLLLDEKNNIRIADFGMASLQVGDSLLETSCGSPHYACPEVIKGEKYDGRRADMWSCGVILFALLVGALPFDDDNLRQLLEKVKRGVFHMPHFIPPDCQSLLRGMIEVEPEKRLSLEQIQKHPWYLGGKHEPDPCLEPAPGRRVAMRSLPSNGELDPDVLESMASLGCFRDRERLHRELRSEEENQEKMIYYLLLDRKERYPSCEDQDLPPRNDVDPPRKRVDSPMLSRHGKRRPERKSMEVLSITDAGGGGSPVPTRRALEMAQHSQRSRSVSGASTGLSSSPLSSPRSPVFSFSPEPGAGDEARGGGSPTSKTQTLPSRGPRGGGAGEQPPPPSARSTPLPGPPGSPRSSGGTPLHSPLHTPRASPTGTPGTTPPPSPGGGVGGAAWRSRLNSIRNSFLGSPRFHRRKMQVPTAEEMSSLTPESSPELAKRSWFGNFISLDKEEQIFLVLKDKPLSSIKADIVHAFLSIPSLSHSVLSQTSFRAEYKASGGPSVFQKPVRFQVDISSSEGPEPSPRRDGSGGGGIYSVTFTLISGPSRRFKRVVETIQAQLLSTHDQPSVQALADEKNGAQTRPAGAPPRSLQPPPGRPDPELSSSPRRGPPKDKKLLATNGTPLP

[15] = target: T5, Serine/threonine-protein kinase BRSK1 (Homo sapiens); settings: at 1 µM
[16] = target: T6, Serine/threonine-protein kinase BRSK2 (Homo sapiens) (UniProt Q8IWQ3); settings: at 0.1 µM
T6 sequence (whole entry): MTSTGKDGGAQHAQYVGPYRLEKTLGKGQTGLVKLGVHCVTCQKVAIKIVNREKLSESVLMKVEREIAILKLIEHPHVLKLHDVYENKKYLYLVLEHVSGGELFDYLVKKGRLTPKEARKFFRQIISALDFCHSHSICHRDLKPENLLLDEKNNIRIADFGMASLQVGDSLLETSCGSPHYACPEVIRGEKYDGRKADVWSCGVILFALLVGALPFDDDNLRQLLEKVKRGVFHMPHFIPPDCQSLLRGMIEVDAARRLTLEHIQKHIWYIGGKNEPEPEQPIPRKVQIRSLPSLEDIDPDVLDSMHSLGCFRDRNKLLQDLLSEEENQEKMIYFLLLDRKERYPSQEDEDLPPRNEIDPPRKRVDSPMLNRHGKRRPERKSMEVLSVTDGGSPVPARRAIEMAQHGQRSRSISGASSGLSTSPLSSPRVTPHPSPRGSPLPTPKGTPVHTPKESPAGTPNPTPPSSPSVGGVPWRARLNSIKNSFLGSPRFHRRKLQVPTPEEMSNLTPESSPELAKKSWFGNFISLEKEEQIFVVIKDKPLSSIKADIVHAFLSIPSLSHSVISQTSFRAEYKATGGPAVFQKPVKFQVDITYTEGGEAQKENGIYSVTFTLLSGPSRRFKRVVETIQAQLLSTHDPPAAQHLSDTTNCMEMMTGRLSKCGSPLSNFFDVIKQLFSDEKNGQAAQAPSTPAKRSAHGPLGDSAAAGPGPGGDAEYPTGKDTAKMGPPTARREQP

[17] = target: T6, Serine/threonine-protein kinase BRSK2 (Homo sapiens); settings: at 1 µM
[18] = target: Calcium/calmodulin-dependent protein kinase type 1D (Homo sapiens) (UniProt Q8IU85); settings: at 0.1 µM
[19] = target: Calcium/calmodulin-dependent protein kinase type 1D (Homo sapiens) (UniProt Q8IU85); settings: at 1 µM
[20] = target: Calcium/calmodulin-dependent protein kinase type II subunit alpha (Homo sapiens) (UniProt Q9UQM7); settings: at 0.1 µM;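 also: reported values are averages (mean inhibition of CAMK2A)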
Calcium/calmodulin-dependent protein kinase type II subunit alpha (Homo sapiens), sequence (Q9UQM7 whole entry): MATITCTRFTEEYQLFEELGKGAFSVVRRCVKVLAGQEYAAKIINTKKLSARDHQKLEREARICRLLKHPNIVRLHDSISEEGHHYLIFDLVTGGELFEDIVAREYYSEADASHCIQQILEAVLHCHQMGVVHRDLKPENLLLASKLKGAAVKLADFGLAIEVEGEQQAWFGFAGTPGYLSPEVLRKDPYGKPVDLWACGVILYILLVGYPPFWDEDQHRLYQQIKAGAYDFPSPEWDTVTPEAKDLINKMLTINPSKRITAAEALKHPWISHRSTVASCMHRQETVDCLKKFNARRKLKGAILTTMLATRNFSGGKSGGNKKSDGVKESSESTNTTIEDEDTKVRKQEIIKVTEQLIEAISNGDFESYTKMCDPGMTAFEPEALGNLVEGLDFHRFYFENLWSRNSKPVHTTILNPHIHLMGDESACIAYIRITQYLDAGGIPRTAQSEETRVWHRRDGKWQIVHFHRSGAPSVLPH

5'-AMP-activated protein kinase catalytic subunit alpha-1 (Homo sapiens), sequence (Q13131 whole entry, looked up): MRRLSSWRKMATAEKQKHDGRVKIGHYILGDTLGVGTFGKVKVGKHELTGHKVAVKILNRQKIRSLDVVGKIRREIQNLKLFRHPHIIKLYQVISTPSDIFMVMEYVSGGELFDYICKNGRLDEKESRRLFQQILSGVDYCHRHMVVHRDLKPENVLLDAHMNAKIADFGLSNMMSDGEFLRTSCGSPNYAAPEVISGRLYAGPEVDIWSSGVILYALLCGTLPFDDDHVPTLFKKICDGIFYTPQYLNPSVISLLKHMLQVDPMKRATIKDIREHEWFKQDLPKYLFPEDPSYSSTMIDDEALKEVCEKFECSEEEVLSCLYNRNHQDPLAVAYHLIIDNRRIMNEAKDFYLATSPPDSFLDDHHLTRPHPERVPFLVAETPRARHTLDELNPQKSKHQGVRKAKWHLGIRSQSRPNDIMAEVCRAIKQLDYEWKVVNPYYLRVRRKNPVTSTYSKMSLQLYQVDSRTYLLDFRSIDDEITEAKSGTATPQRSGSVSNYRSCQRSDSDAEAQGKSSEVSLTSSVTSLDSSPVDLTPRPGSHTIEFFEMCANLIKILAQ
Calcium/calmodulin-dependent protein kinase type 1D (Homo sapiens), sequence (Q8IU85 whole entry, looked up): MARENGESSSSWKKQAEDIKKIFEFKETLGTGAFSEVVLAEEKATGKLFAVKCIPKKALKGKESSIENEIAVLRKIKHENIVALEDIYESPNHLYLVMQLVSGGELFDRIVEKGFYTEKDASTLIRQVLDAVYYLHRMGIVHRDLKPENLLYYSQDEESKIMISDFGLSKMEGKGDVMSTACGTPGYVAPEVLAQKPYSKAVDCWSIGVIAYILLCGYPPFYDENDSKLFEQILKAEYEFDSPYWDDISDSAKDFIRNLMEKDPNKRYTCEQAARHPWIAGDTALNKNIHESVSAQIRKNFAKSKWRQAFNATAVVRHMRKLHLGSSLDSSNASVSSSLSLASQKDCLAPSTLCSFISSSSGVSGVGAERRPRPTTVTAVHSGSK
Ribosomal protein S6 kinase alpha-6 (Homo sapiens), sequence (Q9UK32 whole entry): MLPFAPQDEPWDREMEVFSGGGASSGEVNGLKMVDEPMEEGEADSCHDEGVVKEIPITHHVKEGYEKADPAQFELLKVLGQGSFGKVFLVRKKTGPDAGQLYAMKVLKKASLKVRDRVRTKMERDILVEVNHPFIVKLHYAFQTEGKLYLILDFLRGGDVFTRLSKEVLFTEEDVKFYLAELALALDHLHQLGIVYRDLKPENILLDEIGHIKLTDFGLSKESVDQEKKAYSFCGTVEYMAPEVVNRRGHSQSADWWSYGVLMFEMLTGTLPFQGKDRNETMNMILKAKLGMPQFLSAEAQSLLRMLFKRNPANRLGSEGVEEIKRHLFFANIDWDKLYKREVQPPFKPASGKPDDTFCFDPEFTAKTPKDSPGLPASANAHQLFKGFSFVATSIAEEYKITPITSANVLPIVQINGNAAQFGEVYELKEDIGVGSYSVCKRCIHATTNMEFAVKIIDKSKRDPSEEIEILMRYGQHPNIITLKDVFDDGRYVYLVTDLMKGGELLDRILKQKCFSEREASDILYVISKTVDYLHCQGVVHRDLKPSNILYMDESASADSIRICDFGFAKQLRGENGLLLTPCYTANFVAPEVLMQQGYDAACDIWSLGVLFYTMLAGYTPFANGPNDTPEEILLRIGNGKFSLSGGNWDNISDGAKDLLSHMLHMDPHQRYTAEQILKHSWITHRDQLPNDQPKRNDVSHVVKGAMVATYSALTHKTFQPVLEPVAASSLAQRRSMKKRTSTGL
5'-AMP-activated protein kinase catalytic subunit alpha-2 (Homo sapiens), sequence (P54646 whole entry, looked up): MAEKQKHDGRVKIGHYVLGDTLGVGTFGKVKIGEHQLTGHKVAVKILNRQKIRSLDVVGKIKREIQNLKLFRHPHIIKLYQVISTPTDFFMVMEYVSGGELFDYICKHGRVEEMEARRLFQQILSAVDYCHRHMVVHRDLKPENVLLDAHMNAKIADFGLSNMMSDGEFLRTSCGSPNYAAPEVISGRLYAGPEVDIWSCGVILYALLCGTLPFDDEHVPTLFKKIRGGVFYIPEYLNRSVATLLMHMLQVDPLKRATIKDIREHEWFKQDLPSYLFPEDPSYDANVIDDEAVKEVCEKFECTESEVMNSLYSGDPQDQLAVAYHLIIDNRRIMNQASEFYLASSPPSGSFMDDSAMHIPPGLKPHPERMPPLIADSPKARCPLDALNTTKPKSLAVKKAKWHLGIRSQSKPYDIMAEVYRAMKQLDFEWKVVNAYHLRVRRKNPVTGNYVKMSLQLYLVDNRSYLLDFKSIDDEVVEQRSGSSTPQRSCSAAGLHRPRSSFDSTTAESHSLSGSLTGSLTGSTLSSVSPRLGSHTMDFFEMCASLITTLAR

| Compound | inhibition [1] | inhibition [2] | inhibition [3] | inhibition [4] | inhibition [5] | inhibition [6] | inhibition [7] | inhibition [8] | inhibition [9] | inhibition [10] | inhibition [11] | inhibition [12] | inhibition [13] | inhibition [14] | inhibition [15] | inhibition [16] | inhibition [17] | inhibition [18] | inhibition [19] | inhibition [20] |
| --- | --- | --- | --- | --- | --- | --- | --- | --- | --- | --- | --- | --- | --- | --- | --- | --- | --- | --- | --- | --- |
| Fc1cccc(COc2ccc(Nc3ncncc3C#Cc3ccccc3)cc2Cl)c1 | 1.91% | 3.17% | 7.69% | 5.33% | 8.63% | 5.19% | 7.34% | 3.44% | 7.14% | 1.38% | 2.35% | 1.2% | 3.38% | -0.12% | 3.27% | 0.86% | 4.6% | -0.31% | -0.49% | 4.42% |
| CCCNc1cccc(-n2ncc3c(N/N=C/c4ccncc4)ncnc32)c1 | 3.54% | 2.34% | 13.6% | 2.41% | 10.9% | 3.53% | 5.07% | 1.8% | 3.53% | -1.29% | 2.07% | 5.36% | 36.3% | 2.58% | 24.7% | 4.13% | 29% | 0.76% | 1.66% | 1.4% |
| Fc1ccc(Nc2nccc(-c3c(-c4ccc(C(F)(F)F)cc4)nn4ncccc34)n2)cc1F | 0.66% | 2.17% | 2.25% | 0.8% | -0.85% | 2.84% | 1.5% | 1.79% | 0.39% | 1.16% | 3.75% | 2.79% | 1.57% | 2.38% | 1.19% | 1.46% | 0.71% | -0.76% | 1.66% | 3.04% |
